# Assay results taken from PubChem BioAssay (NCI).
# Compounds without any hit were thinned out: in the full panel of roughly 83,000, 20% have a hit.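 Note: values are percent growth. 100 is the growth of untreated cells, values between 100 and 0 indicate rising inhibition; between -100 and 0 indicates cell death.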 Calls of active or inactive are those of the source.
# Tested on: NCI-H460 lung
# Assay: NCI-60 one-dose screen, 48 h (100 = growth as untreated, 0 = no growth, -100 = all killed)
# Details: 10 µM
# Protocol: Growth inhibition of the NCI-H460 human Non-Small Cell Lung tumor cell line is measured as a screen for anti-cancer activity. Cells are grown in 96 well plates and exposed to the test compound for 48 hours. Compounds are tested at a single concentration, which is 10^-5 M for most compounds. The reported endpoint is percent growth (GI% or GIPRCNT), where numbers from 0 - 100% represent growth inhibition, and numbers from -100% - 0 represent cell death. For example, a value of 40 represents 60% growth inhibition. A value of 0 means no net growth occurred over the course of the experiment. A value of -40 indicates 40% of cells at the beginning of the experiment died by the end of the experiment. A value of -100 means all cells are dead at the end of the experiment.
# NCI-60 Human Tumor Cell Lines Screen was performed using the standard one-dose NCI protocol, which is described in more detail at https://dtp.cancer.gov/discovery_development/nci-60/default.htm.
# Compounds with GIPRCNT values below 10 were considered active. Activity score was based on GIPRCNT using the following formula: […]
# Score is 0 for GIPRCNT values of 100 or above, 50 for GIPRCNT values of 0, and 100 for GIPRCNT values of -100.
row,SMILES,growth
1,COc1ccc(-c2nc3sccn3c2-c2nc3c([nH]2)C(=O)c2ccccc2C3=O)cc1,91.3% (inactive)
2,O=[N+]([O-])c1cccc(-c2ncc(-c3ccc(Cl)cc3Cl)[nH]2)c1,84.1% (inactive)
3,CNc1ncc(-c2ccc(C(F)(F)F)cc2)c(NC2CCCCCC2)n1,87.8% (inactive)
4,N#CSCC1CC(O)(c2ccccc2)CC(c2ccc(Cl)cc2)O1 (stereo not given),37.2% (inactive)
5,CCCCCCCCCCCCC1C/C=C\CCCC(=O)O1 (stereo not given),109% (inactive)
6,CC(=O)O[C@]1(C)CC[C@H]2[C@H](CNCCc3ccc(Cl)cc3)C(=O)O[C@@H]2C2=C(C)C(=O)C[C@H]21,106% (inactive)
7,c1ccc(CO[C@H]2CO[C@H]3[C@@H]2OC[C@H]3OCc2ccccc2)cc1,110% (inactive)
8,Cc1ccc(NC(=O)NC2CCCCC2)cc1,102% (inactive)
9,COC(=O)C(=C\c1ccc2c(c1)OCO2)/C(=C/c1ccc2c(c1)OCO2)C(=O)OC,112% (inactive)
10,C=C1c2c(C)nn(-c3ccc(OC)cc3)c2N(C)C23C[C@@H]1C1(C)c4c(C)nn(-c5ccc(OC)cc5)c4N(C)C(C)(C[C@H]12)C3 (stereo not given in full),6.82% (active)
11,COc1ccc(OC)c2c1C(=O)CC2C (stereo not given),104% (inactive)
12,CCOC(=O)c1ccc(NC(=O)Nc2ncc(Cl)cc2Cl)cc1,93.3% (inactive)
13,COc1ccc([N+](=O)[O-])c(C(=O)O)c1,106% (inactive)
14,N=C(N)c1ccc(-c2ccc(-c3cccs3)s2)s1,-82.2% (active)
15,COc1cc2c(cc1OCCCN1CCN(c3ncnc4ccccc34)CC1)N=CC1CCCN1C2=O (stereo not given),8.4% (active)
16,Nc1c(C(=O)Nc2ccccc2Cl)sc2nc3c(cc12)C(=O)CCC3,12.4% (inactive)
17,CN1CCCNc2c(c(=O)c2=O)NCCCN(C)CCCNc2c(c(=O)c2=O)NCCCN(C)CCCNc2c(c(=O)c2=O)NCCCN(C)CCCNc2c(c(=O)c2=O)NCCCN(C)CCCNc2c(c(=O)c2=O)NCCCN(C)CCCNc2c(c(=O)c2=O)NCCCN(C)CCCNc2c(c(=O)c2=O)NCCC1,32.1% (inactive)
18,COc1ccc(-c2nc(-c3nc4cc(Cl)c(Cl)cc4[nH]3)c3ccccn23)cc1,41.5% (inactive)
19,COc1cc(C)ccc1C(=O)c1ccc(C)cc1OC,5.93% (active)
20,COc1ccc(-c2nc(-c3nc4ccc(Cl)cc4[nH]3)c3ccccn23)cc1,-24.1% (active)

row,SMILES,growth
1,CC[C@H]1CCC/C=C/[C@@H]2C[C@H](O)C[C@H]2[C@H](O)/C=C/C(=O)O1,6.08% (active)
2,COc1cc(/C(=C2/O[C@@H]([C@H]3COC(C)(C)O3)[C@H]3OC(C)(C)O[C@@H]23)c2ccc3ccccc3c2)cc(OC)c1OC,43.4% (inactive)
3,COc1cc(Nc2ccnc(NCCCNc3ccnc4cc(Cl)ccc34)n2)cc(OC)c1,-4.19% (active)
4,CC(=O)/C(=C/c1ccccc1)C(=O)CC(C)C,99.8% (inactive)
5,Oc1[nH]c2cc(Cl)ccc2c1/C=c1/ccc2c(c1)N=C(c1cc(F)cc(F)c1)N=2,6.1% (active)
6,Cc1nc2oc3ccccc3c(=O)c2cc1C(=O)NCc1ccccc1,32.2% (inactive)
7,CCN(CCCCCCN1CC(=O)N(CCCCCCN(CC)Cc2ccccc2OC)CC1=O)Cc1ccccc1OC,75.1% (inactive)
8,C=C(Cl)[C@@](Cl)(CBr)CC[C@@H](Br)C(C)(C)Cl,-47.7% (active)
9,O=C(Nc1cccc(-n2cc(-c3ccncc3)c(-c3cc(O)cc(Cl)c3)n2)c1)c1cc(C(F)(F)F)cc(C(F)(F)F)c1,19.9% (inactive)
10,COc1ccc(OC)c(/C=C/c2nnc(Nc3ccc(Cl)cc3)o2)c1,15.5% (inactive)
11,COc1ccc(-c2nn(-c3cccc(NC(=O)Nc4cc(C(F)(F)F)cc(C(F)(F)F)c4)c3)cc2-c2ccncc2)cc1Cl,-3.36% (active)
12,COc1cc(CNc2ccccc2C(=O)N2CCN(C(=O)c3cc(-c4cc(OC)c(OC)c(OC)c4)n4nc(-c5ccccc5)cc4n3)CC2)cc(OC)c1OC,11.7% (inactive)
13,COc1ccc(-c2nc3sc(C4CC4)nn3c2/C=C2/C(=O)Nc3ccc(OC)cc32)cc1,77.7% (inactive)
14,Nc1cc2c(cc1Cl)-c1ccc([N+](=O)[O-])cc1/C2=N\O,48.8% (inactive)
15,CCN(CC)CCN1CC(=O)Nc2cc(Cl)ccc21,104% (inactive)
16,NC1=NC(=O)C(c2ccccc2)(c2ccccc2)S1,113% (inactive)
17,COC(=O)C(C(C[N+](=O)[O-])c1ccccc1)=P(c1ccccc1)(c1ccccc1)c1ccccc1 (stereo not given),101% (inactive)
18,CCCCCCCCCCCCCCCCN(C(C)c1ccccc1)S(=O)(=O)c1ccc(OC)c(N)c1 (stereo not given),107% (inactive)
19,Cc1cccc(Cl)c1NC(=O)c1ccc2nc(NC(=O)NC3CCN(C)CC3)sc2c1,114% (inactive)
20,CCC1(C(C)C)NC(=O)NC1=O (stereo not given),110% (inactive)
